# Columns and labels:
# [1] = biological target: High affinity nerve growth factor receptor (Homo sapiens) (UniProt P04629); conditions: at 1 µM;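 note: each value is the mean percent inhibition of TRKA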
# [2] = biological target: BDNF/NT-3 growth factors receptor (Homo sapiens) (UniProt Q16620); conditions: at 0.1 µM
# [3] = biological target: BDNF/NT-3 growth factors receptor (Homo sapiens) (UniProt Q16620); conditions: at 1 µM
# [4] = biological target: NT-3 growth factor receptor (Homo sapiens) (UniProt Q16288); conditions: at 0.1 µM
# Sequence of NT-3 growth factor receptor (Homo sapiens) (Q16288 32-839 limits assumed): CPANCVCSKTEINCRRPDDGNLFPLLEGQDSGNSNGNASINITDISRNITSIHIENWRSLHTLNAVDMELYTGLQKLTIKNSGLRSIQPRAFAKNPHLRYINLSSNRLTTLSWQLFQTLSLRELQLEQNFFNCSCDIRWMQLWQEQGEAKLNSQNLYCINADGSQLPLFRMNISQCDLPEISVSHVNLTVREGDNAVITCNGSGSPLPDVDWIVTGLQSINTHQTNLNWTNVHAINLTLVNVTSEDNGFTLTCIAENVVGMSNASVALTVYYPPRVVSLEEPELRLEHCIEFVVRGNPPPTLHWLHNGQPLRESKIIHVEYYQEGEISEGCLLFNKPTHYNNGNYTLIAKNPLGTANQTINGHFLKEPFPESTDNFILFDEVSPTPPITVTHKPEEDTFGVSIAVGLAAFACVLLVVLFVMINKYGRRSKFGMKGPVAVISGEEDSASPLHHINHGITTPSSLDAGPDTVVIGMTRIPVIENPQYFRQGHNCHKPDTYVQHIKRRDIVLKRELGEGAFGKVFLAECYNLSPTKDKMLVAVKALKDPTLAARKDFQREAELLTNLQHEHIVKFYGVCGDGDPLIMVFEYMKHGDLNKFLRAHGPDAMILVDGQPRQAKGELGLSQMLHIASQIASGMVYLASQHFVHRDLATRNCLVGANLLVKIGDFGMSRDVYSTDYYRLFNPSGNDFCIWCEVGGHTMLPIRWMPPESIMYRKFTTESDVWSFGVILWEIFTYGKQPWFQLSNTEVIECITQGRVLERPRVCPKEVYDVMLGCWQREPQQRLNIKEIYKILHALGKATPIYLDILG
# [5] = biological target: NT-3 growth factor receptor (Homo sapiens) (UniProt Q16288); conditions: at 1 µM
# [6] = biological target: T1, Tyrosine-protein kinase TXK (Homo sapiens) (UniProt P42681); conditions: at 0.1 µM
# T1 sequence (whole entry): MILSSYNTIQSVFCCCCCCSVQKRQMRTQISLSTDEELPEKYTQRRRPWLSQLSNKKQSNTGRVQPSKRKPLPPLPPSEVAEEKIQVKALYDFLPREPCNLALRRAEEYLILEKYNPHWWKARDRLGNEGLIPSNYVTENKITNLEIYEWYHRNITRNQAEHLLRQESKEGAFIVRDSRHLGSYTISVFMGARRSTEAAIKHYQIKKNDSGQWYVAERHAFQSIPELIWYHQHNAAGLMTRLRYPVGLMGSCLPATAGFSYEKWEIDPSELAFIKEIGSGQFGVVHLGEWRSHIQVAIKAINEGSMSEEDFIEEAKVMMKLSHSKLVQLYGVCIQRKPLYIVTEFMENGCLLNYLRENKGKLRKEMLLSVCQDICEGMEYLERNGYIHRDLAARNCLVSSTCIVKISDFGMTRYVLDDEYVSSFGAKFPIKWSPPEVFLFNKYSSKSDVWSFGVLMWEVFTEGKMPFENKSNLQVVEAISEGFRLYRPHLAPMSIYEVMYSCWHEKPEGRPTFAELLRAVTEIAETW
# [7] = biological target: T1, Tyrosine-protein kinase TXK (Homo sapiens); conditions: at 1 µM
# [8] = biological target: Non-receptor tyrosine-protein kinase TYK2 (Homo sapiens) (UniProt P29597); conditions: at 0.1 µM;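 note: each value is a mean of the inhibition readings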
# Sequence of Non-receptor tyrosine-protein kinase TYK2 (Homo sapiens) (P29597 whole entry): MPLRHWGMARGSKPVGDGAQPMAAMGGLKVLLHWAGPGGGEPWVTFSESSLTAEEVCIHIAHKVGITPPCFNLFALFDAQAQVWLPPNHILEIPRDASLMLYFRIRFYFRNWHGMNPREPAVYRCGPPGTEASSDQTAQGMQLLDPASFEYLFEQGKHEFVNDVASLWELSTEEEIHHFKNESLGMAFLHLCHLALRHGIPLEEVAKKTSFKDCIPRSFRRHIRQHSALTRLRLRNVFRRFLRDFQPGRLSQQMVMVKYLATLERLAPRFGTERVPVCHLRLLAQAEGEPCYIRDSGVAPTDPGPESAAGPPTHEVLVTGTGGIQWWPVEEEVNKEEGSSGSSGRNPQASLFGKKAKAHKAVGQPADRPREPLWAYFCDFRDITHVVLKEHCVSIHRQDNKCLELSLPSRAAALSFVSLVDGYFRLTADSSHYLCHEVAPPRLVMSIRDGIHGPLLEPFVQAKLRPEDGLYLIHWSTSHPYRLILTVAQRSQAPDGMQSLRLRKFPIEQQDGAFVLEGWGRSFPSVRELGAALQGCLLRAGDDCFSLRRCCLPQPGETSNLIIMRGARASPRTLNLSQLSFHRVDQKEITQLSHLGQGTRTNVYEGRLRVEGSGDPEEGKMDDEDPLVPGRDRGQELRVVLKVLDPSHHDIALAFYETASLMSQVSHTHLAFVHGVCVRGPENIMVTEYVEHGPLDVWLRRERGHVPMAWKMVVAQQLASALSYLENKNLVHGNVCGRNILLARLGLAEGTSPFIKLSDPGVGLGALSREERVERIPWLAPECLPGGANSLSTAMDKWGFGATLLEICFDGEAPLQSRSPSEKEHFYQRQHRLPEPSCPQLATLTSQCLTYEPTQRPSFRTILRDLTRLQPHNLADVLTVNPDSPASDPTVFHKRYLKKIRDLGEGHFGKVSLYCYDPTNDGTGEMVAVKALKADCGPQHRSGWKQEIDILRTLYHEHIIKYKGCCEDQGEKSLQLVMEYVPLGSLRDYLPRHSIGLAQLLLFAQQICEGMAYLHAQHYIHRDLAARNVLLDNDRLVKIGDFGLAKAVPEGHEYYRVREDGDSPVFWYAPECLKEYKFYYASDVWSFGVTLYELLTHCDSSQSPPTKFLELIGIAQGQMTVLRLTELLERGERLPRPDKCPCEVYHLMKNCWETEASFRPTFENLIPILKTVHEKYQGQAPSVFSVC
# [9] = biological target: T2, Dual specificity protein kinase TTK (Homo sapiens) (UniProt P33981); conditions: at 1 µM;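 note: reported figures are mean TTK inhibition at 1 µM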
# T2 sequence (whole entry): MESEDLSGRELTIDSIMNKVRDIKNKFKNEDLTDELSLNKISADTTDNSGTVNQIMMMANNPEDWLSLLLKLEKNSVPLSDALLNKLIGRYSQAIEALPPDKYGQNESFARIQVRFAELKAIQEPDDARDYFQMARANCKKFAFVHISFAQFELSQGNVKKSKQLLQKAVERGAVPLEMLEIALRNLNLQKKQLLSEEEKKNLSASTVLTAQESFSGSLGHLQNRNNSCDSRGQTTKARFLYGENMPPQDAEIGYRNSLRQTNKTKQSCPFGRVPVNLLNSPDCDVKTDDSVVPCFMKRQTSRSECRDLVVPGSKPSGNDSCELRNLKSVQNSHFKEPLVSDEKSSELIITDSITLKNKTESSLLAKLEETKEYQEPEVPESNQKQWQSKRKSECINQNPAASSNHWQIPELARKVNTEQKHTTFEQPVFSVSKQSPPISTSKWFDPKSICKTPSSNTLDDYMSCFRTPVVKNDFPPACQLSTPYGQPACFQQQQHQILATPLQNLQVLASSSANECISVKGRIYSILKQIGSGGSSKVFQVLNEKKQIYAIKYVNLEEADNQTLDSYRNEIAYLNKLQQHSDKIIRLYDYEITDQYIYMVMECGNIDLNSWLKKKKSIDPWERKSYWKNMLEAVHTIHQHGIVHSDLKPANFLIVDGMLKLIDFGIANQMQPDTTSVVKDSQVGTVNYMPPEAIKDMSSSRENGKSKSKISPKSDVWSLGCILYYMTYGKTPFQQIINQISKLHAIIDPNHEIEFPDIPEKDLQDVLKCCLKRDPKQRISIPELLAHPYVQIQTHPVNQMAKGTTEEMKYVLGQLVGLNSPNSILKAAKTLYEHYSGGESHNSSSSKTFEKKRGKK
# [10] = biological target: T3, Aurora kinase A (Homo sapiens) (UniProt O14965); conditions: at 0.1 µM
# T3 sequence (whole entry): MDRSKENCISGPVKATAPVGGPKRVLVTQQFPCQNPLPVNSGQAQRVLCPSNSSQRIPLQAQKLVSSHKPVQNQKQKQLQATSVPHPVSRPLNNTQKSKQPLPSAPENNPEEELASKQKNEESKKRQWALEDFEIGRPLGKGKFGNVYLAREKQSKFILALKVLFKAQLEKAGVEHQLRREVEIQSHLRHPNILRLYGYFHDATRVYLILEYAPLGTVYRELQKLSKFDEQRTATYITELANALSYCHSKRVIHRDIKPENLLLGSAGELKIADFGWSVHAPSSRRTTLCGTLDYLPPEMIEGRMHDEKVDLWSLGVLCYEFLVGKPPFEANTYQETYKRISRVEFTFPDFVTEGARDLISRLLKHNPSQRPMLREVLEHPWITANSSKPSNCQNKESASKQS
# [11] = biological target: T3, Aurora kinase A (Homo sapiens); conditions: at 1 µM
# [12] = biological target: Aurora kinase B (Homo sapiens) (UniProt Q96GD4); conditions: at 0.1 µM
# Sequence of Aurora kinase B (Homo sapiens) (Q96GD4 whole entry): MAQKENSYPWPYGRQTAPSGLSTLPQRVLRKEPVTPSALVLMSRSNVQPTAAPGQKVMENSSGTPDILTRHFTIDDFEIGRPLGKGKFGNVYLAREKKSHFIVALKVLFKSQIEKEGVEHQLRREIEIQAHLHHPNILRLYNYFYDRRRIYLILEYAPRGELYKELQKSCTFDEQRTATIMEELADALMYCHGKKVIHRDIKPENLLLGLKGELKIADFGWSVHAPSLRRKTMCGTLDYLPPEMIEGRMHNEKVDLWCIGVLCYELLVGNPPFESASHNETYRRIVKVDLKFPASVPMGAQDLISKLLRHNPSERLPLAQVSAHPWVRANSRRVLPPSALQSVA
# [13] = biological target: Aurora kinase B (Homo sapiens) (UniProt Q96GD4); conditions: at 1 µM
# [14] = biological target: T4, Aurora kinase C (Homo sapiens) (UniProt Q9UQB9); conditions: at 0.1 µM
# T4 sequence (whole entry): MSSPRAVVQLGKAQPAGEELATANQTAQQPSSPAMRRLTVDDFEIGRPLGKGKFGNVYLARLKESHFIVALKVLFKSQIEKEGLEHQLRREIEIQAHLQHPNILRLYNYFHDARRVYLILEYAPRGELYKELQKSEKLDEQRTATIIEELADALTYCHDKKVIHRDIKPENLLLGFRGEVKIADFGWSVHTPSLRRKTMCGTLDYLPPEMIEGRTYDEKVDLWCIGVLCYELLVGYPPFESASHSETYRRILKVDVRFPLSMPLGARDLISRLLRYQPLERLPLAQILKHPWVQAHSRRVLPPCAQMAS
# [15] = biological target: T4, Aurora kinase C (Homo sapiens); conditions: at 1 µM
# [16] = biological target: Serine/threonine-protein kinase 10 (Homo sapiens) (UniProt O94804); conditions: at 0.1 µM
# Sequence of Serine/threonine-protein kinase 10 (Homo sapiens) (O94804 whole entry, looked up): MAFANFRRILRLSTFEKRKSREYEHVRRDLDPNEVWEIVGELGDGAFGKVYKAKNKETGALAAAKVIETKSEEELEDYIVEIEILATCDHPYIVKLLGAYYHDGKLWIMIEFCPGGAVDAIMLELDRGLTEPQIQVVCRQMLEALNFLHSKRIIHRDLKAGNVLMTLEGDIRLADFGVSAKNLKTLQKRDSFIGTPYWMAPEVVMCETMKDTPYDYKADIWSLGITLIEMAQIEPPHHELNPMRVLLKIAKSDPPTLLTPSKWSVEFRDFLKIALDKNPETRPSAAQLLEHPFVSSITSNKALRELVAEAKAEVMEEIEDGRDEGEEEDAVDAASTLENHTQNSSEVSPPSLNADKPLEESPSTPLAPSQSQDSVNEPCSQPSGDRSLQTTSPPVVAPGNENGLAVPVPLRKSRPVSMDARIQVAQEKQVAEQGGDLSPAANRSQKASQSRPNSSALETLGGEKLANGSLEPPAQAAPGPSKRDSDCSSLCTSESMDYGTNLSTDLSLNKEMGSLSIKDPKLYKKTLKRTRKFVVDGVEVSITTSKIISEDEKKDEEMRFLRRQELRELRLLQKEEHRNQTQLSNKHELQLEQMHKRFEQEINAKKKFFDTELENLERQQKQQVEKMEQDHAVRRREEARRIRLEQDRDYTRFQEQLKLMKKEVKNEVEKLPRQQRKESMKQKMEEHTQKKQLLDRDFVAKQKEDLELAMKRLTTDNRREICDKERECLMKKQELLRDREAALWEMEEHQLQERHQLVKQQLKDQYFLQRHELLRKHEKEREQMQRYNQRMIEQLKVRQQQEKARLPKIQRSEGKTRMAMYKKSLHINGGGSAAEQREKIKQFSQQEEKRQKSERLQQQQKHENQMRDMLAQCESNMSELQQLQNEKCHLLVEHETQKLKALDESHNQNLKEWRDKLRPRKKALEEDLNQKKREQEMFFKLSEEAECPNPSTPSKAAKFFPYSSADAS
# [17] = biological target: Serine/threonine-protein kinase 10 (Homo sapiens) (UniProt O94804); conditions: at 1 µM
# [18] = biological target: T5, Mitogen-activated protein kinase kinase kinase kinase 2 (Homo sapiens) (UniProt Q12851); conditions: at 0.1 µM
# T5 sequence (whole entry): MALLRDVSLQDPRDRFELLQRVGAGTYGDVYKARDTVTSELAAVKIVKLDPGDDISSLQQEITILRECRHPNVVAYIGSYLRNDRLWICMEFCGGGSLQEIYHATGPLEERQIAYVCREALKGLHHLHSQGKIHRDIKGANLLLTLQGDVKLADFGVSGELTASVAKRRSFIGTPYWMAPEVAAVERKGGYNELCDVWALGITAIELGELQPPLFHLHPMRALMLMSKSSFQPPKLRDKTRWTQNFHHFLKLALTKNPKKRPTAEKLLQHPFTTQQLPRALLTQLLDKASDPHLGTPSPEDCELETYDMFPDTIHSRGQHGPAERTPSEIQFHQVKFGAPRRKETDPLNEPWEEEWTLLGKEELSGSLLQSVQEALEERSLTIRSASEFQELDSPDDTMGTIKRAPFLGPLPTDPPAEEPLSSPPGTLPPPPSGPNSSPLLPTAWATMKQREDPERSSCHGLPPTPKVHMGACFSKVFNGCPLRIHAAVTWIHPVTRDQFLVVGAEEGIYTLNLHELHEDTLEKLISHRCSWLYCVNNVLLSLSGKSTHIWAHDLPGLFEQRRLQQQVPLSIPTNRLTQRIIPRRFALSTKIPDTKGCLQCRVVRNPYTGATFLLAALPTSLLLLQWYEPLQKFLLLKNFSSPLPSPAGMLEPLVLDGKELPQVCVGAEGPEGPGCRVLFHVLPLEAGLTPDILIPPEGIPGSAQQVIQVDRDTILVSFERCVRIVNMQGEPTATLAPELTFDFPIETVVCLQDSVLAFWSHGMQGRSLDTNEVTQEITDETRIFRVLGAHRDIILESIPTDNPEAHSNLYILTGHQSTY
# [19] = biological target: T5, Mitogen-activated protein kinase kinase kinase kinase 2 (Homo sapiens); conditions: at 1 µM
# [20] = biological target: Mitogen-activated protein kinase kinase kinase kinase 4 (Homo sapiens) (UniProt O95819); conditions: at 0.1 µM
# Sequence of BDNF/NT-3 growth factors receptor (Homo sapiens) (Q16620 32-822 limits assumed): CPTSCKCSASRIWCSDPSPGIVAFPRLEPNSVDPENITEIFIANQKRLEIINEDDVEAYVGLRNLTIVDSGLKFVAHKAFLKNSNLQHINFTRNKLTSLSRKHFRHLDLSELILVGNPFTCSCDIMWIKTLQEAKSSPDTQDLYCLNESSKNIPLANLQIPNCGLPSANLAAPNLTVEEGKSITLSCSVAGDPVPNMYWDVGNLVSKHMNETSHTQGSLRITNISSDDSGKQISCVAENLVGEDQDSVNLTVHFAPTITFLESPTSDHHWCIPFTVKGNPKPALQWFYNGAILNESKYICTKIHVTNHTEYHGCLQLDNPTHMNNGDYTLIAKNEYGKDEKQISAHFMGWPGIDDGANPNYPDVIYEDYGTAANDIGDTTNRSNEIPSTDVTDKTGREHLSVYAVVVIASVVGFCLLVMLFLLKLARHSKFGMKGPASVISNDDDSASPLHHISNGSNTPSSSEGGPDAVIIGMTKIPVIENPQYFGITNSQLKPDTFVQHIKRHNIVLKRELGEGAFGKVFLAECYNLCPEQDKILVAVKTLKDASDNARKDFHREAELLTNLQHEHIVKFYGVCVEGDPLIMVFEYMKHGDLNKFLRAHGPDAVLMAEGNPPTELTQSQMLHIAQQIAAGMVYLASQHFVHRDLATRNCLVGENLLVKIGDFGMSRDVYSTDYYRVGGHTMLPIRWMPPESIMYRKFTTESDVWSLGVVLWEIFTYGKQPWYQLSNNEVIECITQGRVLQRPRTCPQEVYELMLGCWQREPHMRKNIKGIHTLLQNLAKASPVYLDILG
# Sequence of High affinity nerve growth factor receptor (Homo sapiens) (P04629 33-796 limits assumed): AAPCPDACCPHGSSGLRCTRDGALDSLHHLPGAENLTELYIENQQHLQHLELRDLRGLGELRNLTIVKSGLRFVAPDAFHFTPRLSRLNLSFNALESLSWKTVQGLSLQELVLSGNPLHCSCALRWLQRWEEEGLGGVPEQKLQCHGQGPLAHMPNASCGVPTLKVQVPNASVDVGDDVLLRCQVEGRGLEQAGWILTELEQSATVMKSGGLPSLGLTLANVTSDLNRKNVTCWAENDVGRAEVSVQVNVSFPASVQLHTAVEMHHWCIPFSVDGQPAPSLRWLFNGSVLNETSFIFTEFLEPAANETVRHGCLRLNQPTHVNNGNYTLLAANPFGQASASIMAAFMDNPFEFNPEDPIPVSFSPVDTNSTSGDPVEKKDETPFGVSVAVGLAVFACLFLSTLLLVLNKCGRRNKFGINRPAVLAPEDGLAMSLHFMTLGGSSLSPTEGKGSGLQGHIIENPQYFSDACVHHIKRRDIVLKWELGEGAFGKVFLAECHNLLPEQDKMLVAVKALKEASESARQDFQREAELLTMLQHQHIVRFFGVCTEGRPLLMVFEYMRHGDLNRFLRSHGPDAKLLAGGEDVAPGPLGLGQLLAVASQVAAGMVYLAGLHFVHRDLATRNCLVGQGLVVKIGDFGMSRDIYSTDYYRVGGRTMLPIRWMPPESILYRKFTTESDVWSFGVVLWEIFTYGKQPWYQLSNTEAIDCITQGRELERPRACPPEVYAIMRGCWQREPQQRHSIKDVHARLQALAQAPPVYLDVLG
Compound,inhibition [1],inhibition [2],inhibition [3],inhibition [4],inhibition [5],inhibition [6],inhibition [7],inhibition [8],inhibition [9],inhibition [10],inhibition [11],inhibition [12],inhibition [13],inhibition [14],inhibition [15],inhibition [16],inhibition [17],inhibition [18],inhibition [19],inhibition [20]
O=C1NC(=O)C(c2ccc(Cl)cc2)=C1Nc1ccc(Cl)c(C(=O)O)c1,0.46%,1.23%,0.65%,-1.8%,-0.55%,-0.87%,1.12%,0.04%,-3.54%,-3.12%,4.76%,-0.14%,2.81%,-1.78%,-3.59%,-1.94%,-1.03%,0.42%,2.85%,-1.56%
CCn1c(-c2nonc2N)nc2cnc(Oc3cccc(NC(=O)c4ccc(OCCN5CCOCC5)cc4)c3)cc21,-0.09%,3.18%,0.84%,2.85%,2.49%,5.3%,5.82%,-1.13%,10.2%,6.07%,43%,2.17%,8.22%,1.52%,4.33%,3.13%,9.94%,0.13%,-1.08%,6.11%
Nc1nc(-c2ccc3c(c2)C(=Cc2cc(Br)c(O)c(Br)c2)C(=O)N3)cs1,2.45%,1.16%,9.18%,2.62%,16.6%,-0.27%,0.27%,1.72%,-0.27%,-1.16%,29.2%,1.57%,6.47%,-0.77%,9.45%,2.74%,6.29%,1.39%,5.61%,24.6%
Nc1ncnc2occ(-c3ccc(NC(=O)Nc4cc(C(F)(F)F)cc(C(F)(F)F)c4)cc3)c12,94.1%,42.3%,86.4%,39%,87.4%,1.73%,4.45%,-8.39%,3.75%,2.66%,46%,10.6%,44.5%,1.5%,79.7%,9.76%,29%,15.7%,48.9%,2.54%
NCc1ccc(-c2nc(-c3ccc(Cl)c(O)c3)c(-c3ccncc3)[nH]2)cc1,-1.42%,-0.05%,0.73%,-0.91%,1.61%,18.9%,61.1%,1.75%,7.44%,1.53%,9.73%,1.17%,6.56%,1.89%,5.03%,1.42%,23.7%,3.14%,4.41%,4.02%
O=C1NC(=O)C(N2CCc3ccccc32)=C1c1ccc(Cl)cc1,3.04%,3.69%,7%,2.99%,4.89%,5.42%,8.99%,-4.08%,2.25%,2.79%,15.5%,5.02%,13.8%,3.07%,15.9%,7.48%,8.68%,1.87%,6.3%,4.26%
O=C1NC(=O)C(c2cccc(Cl)c2)=C1Nc1ccc(O)c(Cl)c1,2.57%,-0.13%,0.31%,-0.33%,1.68%,2.35%,3.52%,3.26%,4.84%,2.24%,11.1%,1.17%,6.09%,1.02%,13.1%,6.26%,46.3%,4%,21.3%,1.83%
Cc1ccc(C(=O)NC2CCCCC2)cc1-c1ccc(C(=O)NCC2CC2)cc1,2.19%,0.88%,-0.15%,0.18%,-0.57%,4.64%,5.63%,1.37%,8.51%,4.04%,4.4%,3.05%,7.57%,2.71%,14%,7.27%,6.5%,2.78%,2.05%,2.48%
CCn1c(-c2nonc2N)nc2c(C#CC(C)(C)O)nc(OC[C@@H](N)c3ccccc3)cc21,1.12%,-1.96%,0.07%,-1.23%,3.35%,6.5%,5.38%,2.72%,1.66%,1.81%,11.7%,2.1%,7.36%,4.3%,-0.02%,-0.81%,7.62%,0.61%,8.96%,1.21%
CCn1c(-c2nonc2N)nc2c(C#CC(C)(C)O)nc(CN3CCCC3)cc21,-1.66%,-0.98%,-0.47%,-1.68%,-2.34%,1.55%,2.08%,3.47%,5.1%,0.54%,3.35%,0.07%,4.15%,0.15%,23.3%,-1.82%,1.24%,1.94%,1.87%,1.68%
O=C(Nc1n[nH]c2nc(-c3ccco3)c(Br)cc12)C1CC1,3.72%,-0.07%,1.56%,1.75%,4.33%,2.71%,5.55%,-1.26%,-3.66%,2.52%,45.6%,5.16%,14.5%,2.71%,29.4%,6.48%,11.3%,-0.14%,2.51%,4.76%
CCCN1CCC(Oc2cc(Nc3nc(Nc4cccc(F)c4C(N)=O)c4cc[nH]c4n3)c(OC)cc2Cl)CC1,5.14%,-1.93%,3.41%,-1.48%,5.25%,2.84%,3.46%,0.33%,33.7%,0.38%,5.9%,3.16%,6.47%,2.93%,-1.8%,-0.06%,7.28%,1.26%,9.17%,-0.01%
Cc1nnc(-c2ccc(C)c(-c3ccc(C(=O)Nc4cccc(C#N)c4)cc3)c2)o1,-1.21%,1.33%,3.51%,-0.42%,3.49%,3.37%,4.78%,-1.14%,6.46%,0.8%,5.96%,2.83%,4.74%,1.31%,-2.81%,4.18%,5.45%,-0.38%,2.09%,5.31%

# Reference: ChEMBL document CHEMBL1961873, “Compounds: GSK PKIS; Assays: Nanosyn kinase panel” (2012)
